Source: PubChem BioAssay (National Center for Advancing Translational Sciences (NCATS))
Rows were chosen to be rich in hits. Some 2.4% of all compounds tested hit in one or more screens of this group.
WRN helicase inh: WRN helicase (human) inhibition; Q14191; WRN helicase unwinding, fluorescent forked duplex, kinetic; Potency, µM (top dose mostly 114 µM), hits mostly inhibitors; hit rate 0.46% among 360,000; also: nearly all actives have a fitted effect of over 55% in size
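Kinetic red-fluorescence monitoring (525/598 nm) tracks WRN helicase activity after 100 nM fluorophore-quencher forked duplex and 2 mM ATP are added to 20 nM enzyme pretreated 15 min at room temperature with compound.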
POLH inh: inhibitors of human DNA polymerase eta; Potency, µM (highest dose often 114 µM), most hits filed as inhibitors; recombinant Pol eta, fluorescent DNA replication assay; Q9Y253; hit rate 1.2% among 390,000; AID 588591
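Fluorescent replication assay: 50 nM final substrate added after a 15 min room-temperature compound preincubation with 10 nM enzyme. Signal taken at 0 min and again at 10 min.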
Pol kappa inh: blocks human DNA polymerase kappa activity; purified Pol kappa, fluorescent DNA synthesis assay, 10 min; Q9UBT6; Potency, µM (titrated, usually from 107 µM), usual class: inhibitors; hit rate 0.53% among 400,000
Target sequence (Q9UBT6 whole entry, looked up): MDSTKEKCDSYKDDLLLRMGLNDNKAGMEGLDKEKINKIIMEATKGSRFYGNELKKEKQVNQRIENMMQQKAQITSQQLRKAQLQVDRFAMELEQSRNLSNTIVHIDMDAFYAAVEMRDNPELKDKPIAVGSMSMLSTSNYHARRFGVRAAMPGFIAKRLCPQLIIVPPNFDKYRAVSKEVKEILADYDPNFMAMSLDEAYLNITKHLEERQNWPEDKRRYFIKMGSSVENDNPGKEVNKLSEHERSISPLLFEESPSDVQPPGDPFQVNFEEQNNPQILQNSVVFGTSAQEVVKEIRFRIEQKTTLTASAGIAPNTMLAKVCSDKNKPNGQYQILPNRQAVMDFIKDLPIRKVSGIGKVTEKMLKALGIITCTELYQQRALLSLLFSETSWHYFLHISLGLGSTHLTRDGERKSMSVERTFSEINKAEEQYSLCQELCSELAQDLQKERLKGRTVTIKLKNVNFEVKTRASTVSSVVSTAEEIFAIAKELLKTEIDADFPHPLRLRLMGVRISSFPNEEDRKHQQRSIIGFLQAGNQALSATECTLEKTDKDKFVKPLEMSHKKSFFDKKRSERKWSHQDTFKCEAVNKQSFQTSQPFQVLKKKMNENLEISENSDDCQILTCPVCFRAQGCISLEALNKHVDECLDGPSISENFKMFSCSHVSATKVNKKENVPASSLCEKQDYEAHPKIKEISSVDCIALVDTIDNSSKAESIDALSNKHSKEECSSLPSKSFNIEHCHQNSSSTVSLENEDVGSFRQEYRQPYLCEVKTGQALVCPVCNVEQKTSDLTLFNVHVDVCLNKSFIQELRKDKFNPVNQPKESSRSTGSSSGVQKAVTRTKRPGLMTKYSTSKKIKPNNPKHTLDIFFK
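Inhibition of 10 nM Pol kappa is measured by a fluorescent read-out at 0 and 10 min following addition of 50 nM substrate (final), with a 15-min room-temperature compound preincubation.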
POLB inh: inhibitors of human DNA polymerase beta; P06746; Pol beta primer extension/strand displacement, fluorescence kinetic; Potency, µM (highest dose often 114 µM), usual class: inhibitors; hit rate 1.3% among 340,000; AID 485314
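10 nM enzyme + cpd, 15 min RT; start with substrate 50 nM final; read 0 min and after 10 min RT. Corrected, normalized data; 4-parameter Hill curve fit.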
FEN1 inh: blocks human flap endonuclease 1; P39748; AID 588795; Recombinant FEN1 flap cleavage, fluorescence, 15 min; hit rate 0.35% among 390,000; Potency, µM (titrated, usually from 114 µM), most hits filed as inhibitors; also: nearly all actives have a fitted effect of over 65% in size
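Compounds are tested as a concentration series against 10 nM FEN1; after a 15 min room-temperature preincubation, 50 nM substrate starts cleavage, with plate reads at 0 and 15 min. Normalized responses are fitted by a Hill equation.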
Pol iota inh: DNA polymerase iota (human) inhibition; Q9UNA4; Pol iota fluorescent replication assay, 10 min; Potency, µM (titrated, usually from 115 µM), most hits filed as inhibitors; hit rate 1% among 390,000; AID 588590
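Fluorescent replication assay read twice, at 0 min and 10 min after adding 50 nM (final) substrate. Enzyme (10 nM) and compounds were first incubated 15 min at room temperature; enzyme-free buffer wells were negative controls.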
BAZ2B confirm: confirmation of human BAZ2B bromodomain inhibitors | shares compounds with Pol kappa inh | AlphaScreen BAZ2B / biotin-H3K14Ac peptide displacement | Potency, µM, most hits filed as inhibitors | hit rate 100% among 25 | AID 588809; calls by dose curve
AlphaScreen ctr: interferes with AlphaScreen signal in BAZ2B counterscreen. shares compounds with Pol kappa inh. AlphaScreen biotin-His6 peptide bead counterscreen, signal decrease. Potency, µM (doses to about 57.1 µM), hits mostly inhibitors. 25 tested, under 10 active. AID 588859;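 active = clear concentration-dependent signal drop in the bead assay lacking the target, so a primary-screen artifact; inconclusive = weak, partial or single-dose response; inactive = no response, so a real primary hit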
TbPGK inh: blocks T. brucei phosphoglycerate kinase. hit rate 79% among 500. TbPGK coupled GAPDH assay, Kinase-Glo luminescence. AID 686980. shares compounds with Pol kappa inh. Potency, µM (top dose mostly 57.5 µM), hits mostly inhibitors; also: nearly all actives have a fitted effect of over 65% in size
POLI cherry-pick: Inhibitors of human DNA polymerase iota, confirmation | hit rate 77% among 1,500 | Pol iota primer extension, TAMRA/BHQ fluorescence | shares compounds with Pol kappa inh | Potency, µM, most hits filed as inhibitors | AID 720496
A number is an active result; 0 = inactive; ? = inconclusive; - = no result given; ! = not confirmed by another sample; [ ] = remark or other dose. Unless noted, calls follow the shape of the dose curve; as a rule, active = well fitted curve in the direction sought with a large enough effect; inconclusive = small, poorly fitted or top-dose-only effect, or another doubt; inactive = no such curve, though single readings can be large; an effect the other way counts as inactive or inconclusive.

SMILES	WRN helicase inh	POLH inh	Pol kappa inh	POLB inh	FEN1 inh	Pol iota inh	others
Cc1ccc(NC(=O)COC(=O)/C=C/c2ccco2)cc1S(=O)(=O)N(C)C	0	16µM	0	?	0	?
C[C@@H]1O[C@@H](Oc2c(-c3ccc(O)c(O)c3)oc3cc(O)cc(O)c3c2=O)[C@H](O)[C@H](O)[C@H]1O	0	?	44.7µM	-	?	35.5µM
COc1ccc(N2C(=O)CC(N3CCC(n4c(=O)[nH]c5ccccc54)CC3)C2=O)cc1 (centres undefined)	0	0	0	0	0	0
COC12C(COC(N)=O)C3=C(C(=O)C(C)=C(N)C3=O)N1CC1C2N1C (centres undefined)	0	50.1µM	0	0	0	?	POLI cherry-pick=37.7
COC(=O)C1=C(c2cccc(OCc3ccccc3)c2)C[C@@H]2CC[C@H]1N2C(=O)NCc1ccc(C(C)(C)C)cc1	0	0	0	-	0	0
CN1C(=O)CCS(=O)(=O)C1c1ccc(Cl)cc1 (centres undefined)	-	0	0	0	-	?
COCCCn1c(N)c(C(=O)NCCC(C)C)c2nc3ccccc3nc21	0	0	0	0	?	4.5µM
CN(C)[C@@H]1C(=O)C(C(N)=O)=C(O)[C@@]2(O)C(=O)C3=C(O)c4c(O)cccc4[C@@](C)(O)C3C[C@@H]12 (some centres undefined)	0	0	79µM	-	?	?
Cc1cccc(NC(=O)Cn2cc(C(=O)c3ccccc3)c3ccccc32)c1	-	0	0	0	0	0
CCCCC/C=C\C[C@@H](/C=C/C=C\C/C=C\CCCC(=O)O)OO	-	-	0[19.4 µM]	-	-	-
COc1ccc(Cn2c(N)c(C(=O)NCc3ccco3)c3nc4ccccc4nc32)cc1	0	?	0	56µM	0	?
O=C(Cn1ncc2c3ccccc3n(Cc3cccc(Cl)c3)c2c1=O)N1CCC2(CC1)OCCO2	0	?	0	18µM	0	?
CCOc1ccc(N2C(=O)NC(=O)/C(=C\c3cc(OC)c(OC)cc3[N+](=O)[O-])C2=O)cc1	?	0	0	0	0	?
CC(C)OCCCNC(=O)c1c(N)n(CC2CCCO2)c2nc3ccccc3nc12 (centres undefined)	0	0	0	?	0	7.1µM
COC(=O)C1=C(c2ccccc2OCc2ccccc2)C[C@@H]2CC[C@H]1N2C(=O)NCc1ccc(Cl)cc1	0	0	0	-	0	0
O=C(O)C(Cl)(Cl)Cl	0	0	0	-	0	0
O=C1C=CC(=O)c2c(O)cccc21	-	-	2.67µM	-	-	-
CCCNC(=O)c1ccc2c(=O)n3c(-c4ccc(C)cc4)csc3nc2c1	0	0	0	0	?	?	BAZ2B confirm=4.47;AlphaScreen ctr=12.6µM
COc1ccc2c(c1O)-c1cc(O)cc3c1[C@@H](C2)N(C)CC3	-	-	0[19.4 µM]	-	-	-
CCOC(=O)Nc1ccc(NCc2ccc(F)cc2)nc1N	0[11.6 µM]	28µM	0	0	?	4µM
O=C(O)c1cccc2c1NC(C(=O)O)C1CC(Sc3ccccc3[N+](=O)[O-])C(Cl)C21 (centres undefined)	31.6µM	3.16µM	8.91µM	2.82µM	44.7µM	3.98µM	TbPGK inh=13µM
CC1=NNC(=O)C1Br (centres undefined)	28µM	0	0	-	0	28µM
O=C(Nc1ccccc1)c1c(O)[nH]c(=O)[nH]c1=O	0	0	0	-	0	0
O=C1NC(=S)NC(=O)C1=Cc1ccc2c(c1)CCN2CCCCl	56.2µM	2µM	10µM	?	?	?	TbPGK inh=2.31µM
N[C@@H](CCl)C(=O)O	0	0	0	0	0	0
SMILES	WRN helicase inh	POLH inh	Pol kappa inh	POLB inh	FEN1 inh	Pol iota inh	others
COc1ccc(CC2c3cc(OC)c(OC)cc3CCN2C)cc1O (centres undefined)	0	0	0	0	0	0
O=C(c1ccc(CS(=O)(=O)c2ccc(Br)cc2)o1)N1CCC2(CC1)OCCO2	0	0	0	0	0	0
O=C1c2ccccc2C(=O)c2ccccc21	-	-	0	-	-	-
Cc1cccc(NP(=O)(Oc2ccccc2F)Oc2ccccc2F)c1	0	0	0	0	0	0
CCOC(=O)c1c(-n2c(C)cc(C=C3C(=O)NC(=S)NC3=O)c2C)sc2c1CCCC2	56µM	28µM	?	22µM	?	?
COc1cc(/C=C/C(=O)c2c(O)n(CCc3ccccc3)c(=O)[nH]c2=O)ccc1O	0	?	0	0	?	0
Cc1ccc(C(=O)COC(=O)c2cccc(NC(=O)c3ccc(Br)cc3)c2)cc1	-	?	0	0	0	0
COC(=O)C1=C(c2ccc(OCc3ccccc3)cc2)C[C@@H]2CC[C@H]1N2C	0	0	-	-	-	-
Cc1[nH]n(-c2ccccc2)c(=O)c1C(c1cccc([N+](=O)[O-])c1O)c1c(C)[nH]n(-c2ccccc2)c1=O	?	0	0	0	0	0.282µM
Cc1c2cnn(CC(=O)N3CCC4(CC3)OCCO4)c(=O)c2c(C)n1Cc1cccc(Cl)c1	0	0	0	0	0	0
CCCNS(=O)(=O)c1ccc(OCC(=O)N2CCN(Cc3ccc4c(c3)OCO4)CC2)c(C)c1	0	0	0	-	0	0
CCCCn1c(N)c(C(=O)OCCOC)c2nc3ccccc3nc21	0	0	0	0	0	0
O=C(Nc1cc(C(F)(F)F)cc(C(F)(F)F)c1)c1cc(Cl)ccc1O	-	-	30µM!	-	-	-
O=c1[nH]c(=S)[nH]c(O)c1N=Nc1ccc(S(=O)(=O)N2CCc3ccccc32)cc1	0	0	0	79µM	0	0
